G9a inh: qHTS Assay for Inhibitors of Histone Lysine Methyltransferase G9a; G9a H3K9 monomethylation, AlphaScreen, 2 h; Potency, µM (series often up to 102 µM), most hits filed as inhibitors; 8.8% of 350,000 active; AID 504332, 2011; also: nearly all actives have a fitted effect of over 75% in size
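Quantitative HTS format: methyltransferase activity on a biotin-tagged H3K9 peptide is measured by AlphaScreen, using a rabbit anti-monomethyl-H3K9 antibody with streptavidin donor and anti-IgG acceptor beads. Final levels are 20 nM enzyme, 500 nM peptide, 20 uM SAM; 2 h RT.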
L3MBTL1 inh: qHTS Assay for the Inhibitors of L3MBTL1 | AID 485360, 2010 | 0.66% of 230,000 active | AlphaScreen L3MBTL1–H3K9me1 peptide binding | Lethal(3)malignant brain tumor-like protein 1 (Homo sapiens), Q9Y468 | Potency, µM (top dose mostly 57.1 µM), most hits filed as inhibitors; also: nearly all actives have a fitted effect of over 60% in size
Target sequence (Q9Y468 whole entry, looked up): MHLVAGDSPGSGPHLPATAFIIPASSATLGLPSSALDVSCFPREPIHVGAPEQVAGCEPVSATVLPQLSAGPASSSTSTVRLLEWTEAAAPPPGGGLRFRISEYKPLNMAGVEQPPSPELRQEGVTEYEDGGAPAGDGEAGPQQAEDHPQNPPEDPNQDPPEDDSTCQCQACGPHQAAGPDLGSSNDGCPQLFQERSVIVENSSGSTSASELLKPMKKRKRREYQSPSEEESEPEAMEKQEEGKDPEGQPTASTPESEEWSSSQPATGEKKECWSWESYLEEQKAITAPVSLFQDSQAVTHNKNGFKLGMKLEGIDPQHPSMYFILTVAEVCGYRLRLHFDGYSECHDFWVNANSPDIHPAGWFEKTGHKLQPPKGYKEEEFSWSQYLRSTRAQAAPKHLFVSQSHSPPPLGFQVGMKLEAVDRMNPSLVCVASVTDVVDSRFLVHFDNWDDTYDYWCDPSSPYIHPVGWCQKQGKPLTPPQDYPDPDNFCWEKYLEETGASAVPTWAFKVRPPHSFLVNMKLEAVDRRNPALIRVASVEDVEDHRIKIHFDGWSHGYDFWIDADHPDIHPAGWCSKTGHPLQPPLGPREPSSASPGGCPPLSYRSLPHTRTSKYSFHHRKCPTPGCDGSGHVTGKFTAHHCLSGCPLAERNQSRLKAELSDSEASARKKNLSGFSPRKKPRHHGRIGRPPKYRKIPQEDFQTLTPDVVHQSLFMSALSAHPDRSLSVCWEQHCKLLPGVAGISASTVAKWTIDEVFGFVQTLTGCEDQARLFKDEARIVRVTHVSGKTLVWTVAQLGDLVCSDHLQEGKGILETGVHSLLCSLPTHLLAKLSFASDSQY
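AlphaScreen assay: L3MBTL1 (50 nM final) was preincubated 30 min at room temperature with biotinylated H3(1-15)K9me1 peptide (75 nM final), then 30 min with library compounds; streptavidin donor and nickel chelate acceptor beads (10 ug/mL final) added, 30 min dark.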
BAZ2B inh: qHTS Assay for Inhibitors of BAZ2B; AlphaScreen BAZ2B-H3K14Ac peptide displacement; 4.4% of 360,000 active; AID 504333, 2011; Potency, µM (titrated, usually from 114 µM), most hits filed as inhibitors; also: nearly all actives have a fitted effect of over 60% in size
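AlphaScreen luminescence quantifies BAZ2B engagement of H3K14Ac peptide; the protein and biotinylated peptide are both at 50 nM final, buffer PBS pH 7.4 with 0.01% Tween-20, all steps at room temperature.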
JMJD2A Tudor inh: qHTS Assay for Inhibitors of JMJD2A-Tudor Domain. Lysine-specific demethylase 4A (Homo sapiens), O75164. AlphaScreen JMJD2A-Tudor / H3K4me3 peptide binding. Potency, µM (top dose mostly 114 µM), hits mostly inhibitors. 4.4% of 390,000 active; also: nearly all actives have a fitted effect of over 50% in size
HP1b chromo inh: HTS for Inhibitors of HP1-beta Chromodomain Interactions with Methylated Histone Tails | AID 540317, 2011 | Chromobox protein homolog 1 (Homo sapiens), P83916 | Potency, µM (top dose mostly 114 µM), actives largely listed as inhibitors | AlphaScreen HP1-beta / biotin-H3K9me3 peptide binding | 0.56% of 390,000 active; also: nearly all actives have a fitted effect of over 70% in size
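HP1-beta protein (50 nM final) preincubated 30 min at room temperature with biotinylated H3(1-18)K9me3 peptide (50 nM) in PBS pH 7.4, 0.01% Tween-20, then compound added for 30 min. AlphaScreen streptavidin donor/nickel chelate acceptor beads (10 ug/mL final), 30 min dark, luminescence read.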
Sfp PPTase inh: qHTS Assay for Inhibitors of Bacillus subtilis Sfp phosphopantetheinyl transferase (PPTase) | 4'-phosphopantetheinyl transferase ffp (Bacillus subtilis), Q9F4F7 | 3.5% of 310,000 active | Biochemical Sfp PPTase activity, qHTS | Potency, µM, hits mostly inhibitors;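 also: the enzyme is Sfp with the accession as filed and its product quenches rhodamine fluorescence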
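With Hepes-Na pH 7.6 buffer containing 10 mM MgCl2, Sfp (15 nM) modified BHQ-2-YbbR (12.5 uM) using rhodamine-CoA (5 uM). Two reads 30 minutes apart at 525/598 nm yielded each well's rate.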
A number is an active result; i = inactive; ? = inconclusive; nt = no result shown; [ ] = dose if it differs, or a comment. Only some compounds are listed: those with a hit (about 12% of all), similar ones and a draw of the others. Calls follow the shape of the dose curve; as a rule, active = well fitted curve in the direction sought with a large enough effect; inconclusive = small, poorly fitted or top-dose-only effect, or another doubt; inactive = no such curve, though single readings can be large; an effect the other way counts as inactive or inconclusive.

SMILES	G9a inh	L3MBTL1 inh	BAZ2B inh	JMJD2A Tudor inh	HP1b chromo inh	Sfp PPTase inh
CCOc1ccc(S(=O)(=O)N2CCN(Cc3ccccc3)CC2)cc1	nt	i	i	i	i	i
COC(=O)C1=C(O)/C(=C\c2ccc(CNS(=O)(=O)c3ccccc3)o2)N=C1C	?	?	i	?	i	50.1µM
CCN(Cc1nc(-c2ccc(OC)cc2)oc1C)S(=O)(=O)c1ccc(Cl)cc1	13µM	nt	?	i	?	nt
N#Cc1c(NC(=O)c2cc([N+](=O)[O-])ccc2N2CCOCC2)sc2c1CCCC2	?	i	56µM	?	i	i
CN(Cc1ccccc1)C(=S)NC(=O)C1CCCCC1	i	i	i	i	i	i
CCOC(=O)c1ccc(NC(=O)Cc2noc3ccc(C)cc23)cc1	13µM	nt	i	i	i	nt
O=C(CNC(=O)c1cccc(Cl)c1)OC(C(=O)Nc1cc(C(F)(F)F)ccc1Cl)c1ccccc1 (stereo unspecified)	nt	nt	nt	i	nt	nt
COc1ccc(-c2nc(CS(=O)(=O)CC(=O)NCCCN3CCOCC3)c(C)o2)cc1	i	nt	i	i	i	i
CCn1cc(C(=O)NC(=S)Nc2sc3c(c2C(=O)OC)CCCCCC3)cn1	?	i	i	i	i	35.5µM
COc1ccc(/C=C(\NC(=O)c2ccc(OC)cc2)C(=O)NC(CCSC)C(=O)O)cc1 (stereo unspecified)	i[2.33 µM]	nt	i	?	i	i
COCc1nnc(NC(C)=O)s1	nt	i	i	i	i	i
COc1ccc(C(=O)Nc2ccc(-c3nnn(CC(=O)N4CCN(C(=O)c5ccco5)CC4)n3)cc2)cc1	50.1µM	i	79.4µM	i	i	i
COc1cc(/C=N/n2c(-c3cc(C)[nH]n3)n[nH]c2=S)ccc1O	4µM	i	i	?	i	50µM
COCC(=O)N1CCC2(CC1)CCN(C(=O)Nc1cccc(F)c1)CC2	i[12.7 µM]	nt	nt	nt	nt	i
CCc1ccccc1NC(=S)N1CCC(NC(=O)c2ccc(OC)cc2)CC1	i[0.501 µM]	i	i	i	i	i
O=C(O)C1CCN(C(=O)c2cccc3ccccc23)CC1	i	nt	i	i	i	i
CC(=O)c1cccc(NC(=S)NNC(=O)c2ccc(C)c([N+](=O)[O-])c2)c1	20µM	i	i	?	i	i
O=c1c2ccccc2cnn1Cc1n[nH]c(=S)n1-c1cc(Cl)cc(Cl)c1	0.398µM	i	i	25.1µM	i	?
NS(=O)(=O)c1ccc(N2CCCC2=O)c([N+](=O)[O-])c1	?	i	i	i	i	i
O=C1NC2(CCCCC2)C(=O)N1/N=C/c1ccccc1Br	i	nt	i	i	i	i
O=C(Nc1ccccc1C(=O)O)c1cncc(Br)c1	4.5µM	nt	?	?	i	i
COc1ccc(/C=N/NC(=O)c2ccc(O)cc2O)cc1CSc1ccccn1	50µM	?	56µM	?	?	i
CO[C@H]1C[C@@H]2CC[C@@H](C)[C@@](O)(O2)C(=O)C(=O)N2CCCC[C@H]2C(=O)O[C@H]([C@H](C)C[C@@H]2CC[C@@H](OC(=O)C(C)(CO)CO)[C@H](OC)C2)CC(=O)[C@H](C)/C=C(\C)[C@@H](O)[C@@H](OC)C(=O)[C@H](C)C[C@H](C)/C=C/C=C/C=C/1C	i[12.7 µM]	nt	nt	nt	nt	i
CCN1CCc2c(C#N)c(N3CCCCC3)nc(NCc3ccccc3)c2C1	?	nt	56µM	?	i	i
O=C(CCCc1ccccc1)N=C1SC2CS(=O)(=O)CC2N1c1ccccc1F (stereo unspecified)	i	nt	i	i	i	i
SMILES	G9a inh	L3MBTL1 inh	BAZ2B inh	JMJD2A Tudor inh	HP1b chromo inh	Sfp PPTase inh
O=C(/C=C/c1ccc(I)cc1)c1ccc(B(O)O)cc1	nt	nt	nt	nt	nt	i
Cc1ccc(S(=O)(=O)Nc2cc(=O)[nH]c(SCC(=O)Nc3cccc(C)c3)n2)cc1	i	nt	?	i	i	i
Cc1noc(NS(=O)(=O)c2ccc(NS(=O)(=O)c3ccc(Cl)cc3)cc2)c1C	nt	i	nt	i	i	nt
NC(=O)N/N=C/c1ccc([N+](=O)[O-])o1	i	i	i	i	i	i
COc1cc(/C=N/Nc2ccc(Cl)c(C(=O)O)c2)ccc1OC(=O)c1ccc(F)cc1	?	nt	?	?	i	i
CC(C)N(Cc1ccccc1)C(=O)COC(=O)c1ccc(S(=O)(=O)N2CCOCC2)cc1	nt	i	nt	i	i	nt
C=CCNc1nc(N2CCCCC2)c(C#N)c2c1CN(Cc1ccccc1)CC2	i	i	i	i	i	i
COc1ccccc1NC(=S)N1CCN(c2cccc(C)c2C)CC1	nt	i	?	i	i	i
CC1CCc2sc(-c3n[nH]c(=S)o3)cc2C1 (stereo unspecified)	13µM	i	?	i	i	i
OC(COc1cccc2ccccc12)CN1CCOCC1 (stereo unspecified)	nt	nt	nt	i	i	nt
Cc1[nH]c2ccc(C(=O)OC(C)C(=O)NC3(C#N)CCCCC3)cc2c1C (stereo unspecified)	45µM	i	50µM	?	i	nt
Cc1nc(NC(=O)c2ccccc2)sc1-c1csc(Nc2cccc(F)c2)n1	45µM	i	?	nt	nt	i
CC(=O)N1N=C(c2ccc(NS(C)(=O)=O)cc2)CC1c1ccc2nccnc2c1 (stereo unspecified)	i	i	i	i	i	i
Cc1noc(/C=C/c2ccco2)c1S(=O)(=O)N1CCC(C(=O)N2CCc3ccccc3C2)CC1	?	?	?	i	i	56µM
CC(=Nc1ccc(Br)cc1)c1sc2ccccc2c1O	i	i	i	i	i	31.6µM
Cc1c(C(=O)OCC(=O)NC2CC2)oc2ccc(Br)cc12	i	i	i	i	i	nt
Cn1ccc(-c2ccccc2)n1	i	i	i	i	i	i
CC(=O)Nc1ccc2c(c1)ncn2C1CCCCC1	nt	nt	nt	i	i	nt
Cc1cccc(C)c1OCCNC(=O)OCc1ccccc1	nt	i	i	i	i	i
COC(=O)c1ccc(OCCOc2ccccc2)cc1	i[12.7 µM]	nt	i	i	i	i
CC(=O)NC(CC(=O)NC1CCCCC1)c1ccccc1 (stereo unspecified)	10µM	i	i	i	i	i
COc1ccc(C(CNC(=O)c2cccc(N(C)C)c2)N2CCCC2)cc1 (stereo unspecified)	?	i	50.1µM	44.7µM	i	i
O=C(CCNS(=O)(=O)c1ccc2c(c1)CCN2C(=O)C1CC1)N1CCN(c2ccc(F)cc2)CC1	i	nt	i	45µM	i	nt
Cc1scc(-c2n[nH]c(=S)n2Cc2ccccc2)c1C	1.6µM	i	i	i	i	i
CC(C)c1cccc(-c2ccc3c(c2)S(=O)(=O)c2cccc(C(=O)NCc4ccccc4Cl)c2C3=O)c1	nt	i	nt	i	i	nt
CCOc1ccc(Br)cc1CNCCN1CCOCC1	?	i	i	i	i	i
